This note sets out measurements from PubChem BioAssay.

“And” between values parts separate entries of the source, which are not always exact repeats. Equal values may be shown once. For part of these data: Measured potencies and affinities stand elsewhere. More than one record can exist for a structure, and the calls need not agree. The source made the active and inactive calls. Unless noted, the rule behind the calls is not given here.

A short description of experiment [1]: antimalarial activity against Dd2 strain (AID 2302;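 active = growth inhibition above 50% at the single 2 µM test dose, taken to imply half-maximal potency below 2 µM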;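 note: 0% = DMSO untreated growth and 100% = chloroquine plus artemisinin killed control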). To be noted: P. falciparum Dd2 in RBCs, LDH growth readout, 72 h; at 2 µM; stronger effect = higher value.
Experiment [2] can be described thus: human hepatoma cell viability loss – ATP luminescence, cytotoxicity control for P. falciparum antimalarial project, primary screen (AID 2303;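 active = inhibition above 50%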;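 note: 0% = DMSO wells and 100% = digitonin-killed cells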). To be noted: HepG2 viability, 24-48 h, at 10 µM, stronger effect = higher value.
Experiment [3] has as its target L-lactate dehydrogenase (Plasmodium falciparum (isolate CDC / Honduras)) (UniProt Q27743). The experiment is described as follows: PfLDH activity inhibition – cell lysate, 3D7 strain, counter-screen for P. falciparum growth inhibition project (AID 2304).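 Note: 0% = vehicle and 100% = reference inhibitor.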 To be noted: P. falciparum 3D7 crude extract, LDH APAD/NBT absorbance; at 2 µM; stronger effect = higher value. (Counterscreens check selectivity or assay interference.)

A short description of experiment [4]: inhibition of 3D7 malaria parasite growth – strain 3D7 (AID 2306).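 Note: 0% = DMSO wells and 100% = chloroquine plus artemisinin control wells.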 Conditions: P. falciparum 3D7 erythrocytic growth, LDH absorbance, 72 h; at 2 µM; stronger effect = higher value.
In experiment [5] the target is Calcium-dependent protein kinase 1 (Plasmodium falciparum (isolate 3D7)) (UniProt P62344). Nature of the experiment: PfCDPK1 kinase inhibitors, biochemical, TCAMS library (AID 1159585; cut-off not given, nearly all actives have IC50 up to about 0.98 µM;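 note: inhibitors leave more ATP so luminescence rises with inhibition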). Conditions: recombinant PfCDPK1, Kinase-Glo ATP depletion luminescence. A general note: In Kinase-Glo more light means more ATP remaining.
Chain of Calcium-dependent protein kinase 1 (Plasmodium falciparum (isolate 3D7)) (P62344 whole entry, looked up): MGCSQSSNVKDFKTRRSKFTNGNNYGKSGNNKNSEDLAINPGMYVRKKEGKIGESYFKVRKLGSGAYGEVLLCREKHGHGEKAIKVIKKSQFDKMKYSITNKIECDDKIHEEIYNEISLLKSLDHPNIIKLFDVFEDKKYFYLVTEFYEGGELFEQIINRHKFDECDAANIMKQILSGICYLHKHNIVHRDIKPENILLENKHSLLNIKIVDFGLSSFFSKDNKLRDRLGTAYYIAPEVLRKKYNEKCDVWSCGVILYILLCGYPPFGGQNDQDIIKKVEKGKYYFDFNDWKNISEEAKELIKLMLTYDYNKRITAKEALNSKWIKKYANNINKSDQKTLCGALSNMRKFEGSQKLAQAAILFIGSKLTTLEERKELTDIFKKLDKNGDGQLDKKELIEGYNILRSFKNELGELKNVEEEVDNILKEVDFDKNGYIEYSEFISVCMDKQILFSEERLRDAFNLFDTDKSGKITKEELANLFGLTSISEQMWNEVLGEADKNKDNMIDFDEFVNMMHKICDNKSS
In experiment [6] the target is Plasmodium falciparum protein kinase 6 (PK6, PF3D7_1337100) (UniProt Q8IDW1). The experiment is described as follows: PfPK6 kinase inhibitors, biochemical, TCAMS library (AID 1159586). To be noted: recombinant PfPK6, Kinase-Glo ATP depletion luminescence.
Chain of Plasmodium falciparum protein kinase 6 (PK6, PF3D7_1337100) (Q8IDW1 1-305): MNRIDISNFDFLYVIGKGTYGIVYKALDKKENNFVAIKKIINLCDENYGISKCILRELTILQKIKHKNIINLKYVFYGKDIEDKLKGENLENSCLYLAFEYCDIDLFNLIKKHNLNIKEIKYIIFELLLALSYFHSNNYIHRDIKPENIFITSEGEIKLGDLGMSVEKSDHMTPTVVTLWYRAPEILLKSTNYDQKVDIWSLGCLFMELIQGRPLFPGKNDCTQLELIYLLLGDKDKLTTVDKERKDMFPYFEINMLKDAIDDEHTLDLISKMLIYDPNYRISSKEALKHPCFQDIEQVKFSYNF
The target in experiment [7] is Protein kinase 7 (PK7), Plasmodium falciparum 3D7 (PF3D7_0213400) (UniProt Q7YTF7). Nature of the experiment: inhibition of Plasmodium PK7 catalytic activity – biochemical, TCAMS antimalarial set, Kinase-Glo luminescence (AID 1159587). To be noted: recombinant PfPK7, Kinase-Glo ATP depletion luminescence.
Chain of Protein kinase 7 (PK7), Plasmodium falciparum 3D7 (PF3D7_0213400) (Q7YTF7 1-343): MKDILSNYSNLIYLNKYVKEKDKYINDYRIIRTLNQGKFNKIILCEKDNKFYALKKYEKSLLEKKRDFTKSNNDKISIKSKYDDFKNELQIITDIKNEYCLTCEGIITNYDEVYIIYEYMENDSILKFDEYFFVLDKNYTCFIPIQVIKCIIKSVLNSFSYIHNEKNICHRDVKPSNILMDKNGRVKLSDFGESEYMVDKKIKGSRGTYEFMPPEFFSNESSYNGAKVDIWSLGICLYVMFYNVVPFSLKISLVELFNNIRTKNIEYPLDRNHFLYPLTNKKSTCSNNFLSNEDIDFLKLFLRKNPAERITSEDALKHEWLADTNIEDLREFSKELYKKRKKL
Experiment [8] has as its target Calcium-dependent protein kinase 4 (Plasmodium falciparum (isolate 3D7)) (UniProt Q8IBS5). Nature of the experiment: PfCDPK4 kinase inhibitors, biochemical, TCAMS library (AID 1159588; cut-off not given, nearly all actives have IC50 up to about 0.91 µM). Conditions: recombinant PfCDPK4, Kinase-Glo ATP depletion luminescence.

Chain of Calcium-dependent protein kinase 4 (Plasmodium falciparum (isolate 3D7)) (Q8IBS5 whole entry, looked up): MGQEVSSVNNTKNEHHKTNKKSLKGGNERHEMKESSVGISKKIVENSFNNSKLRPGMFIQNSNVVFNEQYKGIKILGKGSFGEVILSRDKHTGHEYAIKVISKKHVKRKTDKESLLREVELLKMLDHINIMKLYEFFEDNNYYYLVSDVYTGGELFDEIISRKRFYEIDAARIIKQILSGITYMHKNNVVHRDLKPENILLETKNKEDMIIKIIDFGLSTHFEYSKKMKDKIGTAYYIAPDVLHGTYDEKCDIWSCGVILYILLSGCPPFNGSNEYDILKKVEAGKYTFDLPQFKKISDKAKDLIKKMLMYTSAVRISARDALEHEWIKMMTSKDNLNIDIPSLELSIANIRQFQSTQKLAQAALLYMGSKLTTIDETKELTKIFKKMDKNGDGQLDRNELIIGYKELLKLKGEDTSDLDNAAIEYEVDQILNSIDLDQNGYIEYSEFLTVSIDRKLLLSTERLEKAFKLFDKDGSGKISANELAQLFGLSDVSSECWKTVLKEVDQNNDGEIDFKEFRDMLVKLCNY
Chain of L-lactate dehydrogenase (Plasmodium falciparum (isolate CDC / Honduras)) (Q27743 whole entry, looked up): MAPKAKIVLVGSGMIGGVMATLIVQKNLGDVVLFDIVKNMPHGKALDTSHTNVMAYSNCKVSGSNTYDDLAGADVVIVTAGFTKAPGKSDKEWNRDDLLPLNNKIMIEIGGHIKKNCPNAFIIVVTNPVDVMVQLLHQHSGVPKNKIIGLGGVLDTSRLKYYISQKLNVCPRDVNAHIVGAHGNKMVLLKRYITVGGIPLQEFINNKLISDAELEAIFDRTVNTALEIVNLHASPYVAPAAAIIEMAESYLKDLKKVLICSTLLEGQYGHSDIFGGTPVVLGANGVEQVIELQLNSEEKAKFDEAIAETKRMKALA

As for `C[C@@H](CC1CCCCC1)NCc1ccccc1O`, the growth inhibition in experiment [1] was 67% (active); in experiment [4], 98% (active). The inhibition (as a rule, the relative decrease from the control value, in per cent) was 9% (inactive) in experiment [2] and 3% (inactive) in experiment [3]. In addition, the result in experiment [5], in experiment [6], in experiment [7] and in experiment [8] was inactive.

As for `CCCCCc1cc(O)c2c(c1)OC(C)(C)CC2C1=CCN(Cc2ccccc2)CC1` (centres undefined), the growth inhibition is 79% (active) in experiment [1] and 99% (active) in experiment [4]. The inhibition is 15% (inactive) in experiment [2] and -5% (inactive) in experiment [3]. The outcome in experiment [5], in experiment [6], in experiment [7] and in experiment [8] was inactive.

`CC(=O)C1(c2ccccc2)CCN(CCC2(c3ccc(Cl)c(Cl)c3)CN(C(=O)C3CCCCC3)CCO2)CC1` (centres undefined): the growth inhibition in experiment [1] is 99% (active); in experiment [4] it was 100% (active). The inhibition in experiment [2] is 3% (inactive); in experiment [3], -2% (inactive). The result in experiment [5], in experiment [6], in experiment [7] and in experiment [8] was inactive.

Take `CC[C@H]1CN2CC[C@H]1C[C@H]2[C@H](O)c1cc(-c2ccc(F)cc2)nc2ccc(OC)cc12`: the growth inhibition was 98% (active) in experiment [1] and 99% (active) in experiment [4]. In addition, the results for the inhibition in experiment [2] and in experiment [3] were 34% (inactive) and 5% (inactive), respectively. The outcome in experiment [5], in experiment [6], in experiment [7] and in experiment [8] was inactive.

Consider `C=C[C@H]1CN2CC[C@H]1C[C@H]2[C@H](O)c1cc(/C=C/c2ccc(F)cc2)nc2ccc(OC)cc12`, for which the growth inhibition in experiment [1] and in experiment [4] was 99% (active) in each case. In addition, the figures for the inhibition in experiment [2] and in experiment [3] were 25% (inactive) and 4% (inactive), respectively. Further, the result in experiment [5], in experiment [6], in experiment [7] and in experiment [8] was inactive.

As for `NC(=O)c1ccc2[nH]cc(C3CCN(CC4CCC(NC(=O)/C=C/c5ccc(Cl)c(Cl)c5)CC4)CC3)c2c1` (centres undefined), the growth inhibition in experiment [1] is 26% (inactive) and 32% (inactive); in experiment [4], 101% (active) and 100% (active). Also, the inhibition is 11% (inactive) and -1% (inactive) in experiment [2]; 5% (inactive) and -8% (inactive) in experiment [3]. In addition, the result in experiment [5], in experiment [6], in experiment [7] and in experiment [8] was inactive.

Turning to `CCCCCCC(CC)c1cc(O)c2c(c1)OC(C)(C)c1ccncc1-2` (centres undefined), the growth inhibition in experiment [1] was 52% (active); in experiment [4], 94% (active). The inhibition in experiment [2] is -1% (inactive); in experiment [3], -6% (inactive). The result in experiment [5], in experiment [6], in experiment [7] and in experiment [8] was inactive.

Take `CC(C)CNCc1cccc(-c2cccc(CN(C(=O)c3cccs3)C3CCN(Cc4ccccc4)CC3)c2)c1`: the growth inhibition in experiment [1] was 36% (inactive); in experiment [4] it was 90% (active). The inhibition in experiment [2] is 14% (inactive); in experiment [3] it was -4% (inactive). Further, the outcome in experiment [5], in experiment [6], in experiment [7] and in experiment [8] was inactive.

In the case of `CC(C)CNCc1cccc(-c2cccc(CN(C(=O)Nc3ccccc3)C3CCN(Cc4ccccc4)CC3)c2)c1`, the growth inhibition in experiment [1] is 89% (active); in experiment [4], 102% (active). In addition, the inhibition is 31% (inactive) in experiment [2] and 3% (inactive) in experiment [3]. Moreover, the result in experiment [5], in experiment [6], in experiment [7] and in experiment [8] was inactive.

Take `Cc1c(C)c2c(c(C)c1O)CC[C@](C)(C(=O)NC1CCC(CN3CCC(c4c[nH]c5ccccc45)CC3)CC1)O2` (some centres undefined): the growth inhibition in experiment [1] was 98% (active) and 48% (inactive); in experiment [4] it was 96% (active) and 85% (active). Moreover, the inhibition in experiment [2] was 24% (inactive) and 27% (inactive); in experiment [3], -2% (inactive) and 1% (inactive). The result in experiment [5], in experiment [6], in experiment [7] and in experiment [8] was inactive.

In the case of `O=C(NC1CCC(CN2CCC(c3c[nH]c4ccccc34)CC2)CC1)c1cnn(-c2ccccc2)c1-c1ccccc1Cl` (centres undefined), the growth inhibition in experiment [1] is 11% (inactive); in experiment [4] it was 95% (active). The inhibition in experiment [2] was 66% (active); in experiment [3] it was -6% (inactive). Further, the outcome in experiment [5], in experiment [6], in experiment [7] and in experiment [8] was inactive.

In the case of `CCCCCC(C)C(C)c1cc(O)c2c(c1)O[C@@]1(C(C)C)CC(O)[C@H](C)[C@@H]2C1` (some centres undefined), the growth inhibition in experiment [1] was 87% (active); in experiment [4], 93% (active). The values for the inhibition in experiment [2] and in experiment [3] were 1% (inactive) and -3% (inactive), respectively. Moreover, the result in experiment [5], in experiment [6], in experiment [7] and in experiment [8] was inactive.

With `COC(=O)c1ccc(CC(C)NCC(O)c2cccc3ccccc23)cc1` (centres undefined), the growth inhibition in experiment [1] was 82% (active); in experiment [4], 96% (active). Moreover, the values for the inhibition in experiment [2] and in experiment [3] were 3% (inactive) and 4% (inactive), respectively. Besides, the result in experiment [5], in experiment [6], in experiment [7] and in experiment [8] was inactive.

Regarding `Cc1[nH]c2ccc([N+](=O)[O-])cc2c1C1=CCN(C)CC1`, the growth inhibition in experiment [1] is 68% (active); in experiment [4], 86% (active). Further, the inhibition was 6% (inactive) in experiment [2] and 4% (inactive) in experiment [3]. Also, the outcome in experiment [5], in experiment [6], in experiment [7] and in experiment [8] was inactive.

On to `O=C(c1cc(C(F)(F)F)cc(C(F)(F)F)c1)N1CC[C@H](CCN2CCC3(CC2)C(=O)NCN3c2ccccc2)C[C@H]1Cc1ccc(Cl)c(Cl)c1`, for which the growth inhibition was 77% (active) in experiment [1] and 100% (active) in experiment [4]. Besides, the inhibition in experiment [2] is 19% (inactive); in experiment [3], -4% (inactive). Further, the result in experiment [5], in experiment [6], in experiment [7] and in experiment [8] was inactive.

For `O=C(NC1CCC(CN2CCC(c3c[nH]c4ccccc34)CC2)CC1)c1csc(-c2cccc(Cl)c2Cl)n1` (centres undefined), the growth inhibition in experiment [1] is 41% (inactive); in experiment [4], 99% (active). For the same molecule, the inhibition in experiment [2] is 34% (inactive); in experiment [3], -3% (inactive). In addition, the result in experiment [5], in experiment [6], in experiment [7] and in experiment [8] was inactive.

With `CC(=O)Nc1ccc(OCCN(CC(C)C)c2ccc(C#N)c(C(F)(F)F)c2)c(Cl)c1`, the growth inhibition in experiment [1] and in experiment [4] was 94% (active) throughout. The inhibition is 13% (inactive) in experiment [2] and 2% (inactive) in experiment [3]. Moreover, the outcome in experiment [5], in experiment [6], in experiment [7] and in experiment [8] was inactive.

With `NCc1cccc(-c2cccc(CN(C(=O)Nc3ccccc3)C3CCN(Cc4ccccc4)CC3)c2)c1`, the growth inhibition in experiment [1] is 8% (inactive); in experiment [4], 99% (active). Further, the inhibition was 3% (inactive) in experiment [2] and -2% (inactive) in experiment [3]. Besides, the outcome in experiment [5], in experiment [6], in experiment [7] and in experiment [8] was inactive.
